Reference: PubChem BioAssay (Tox21)
“And” between values parts separate entries of the source, which are not always exact repeats. Equal entries are not always repeated. Inconclusive results are not listed. Entries that show only a call come without a potency. A structure can be active in one record and inactive in another. The source made the active and inactive calls. Calls come from the whole dose curve; as a rule, active = well fitted cell-killing curve with a large enough effect in the repeat runs; inconclusive = weak or mixed curves, or effect the other way; inactive = no such curve, though single readings can be large or run the other way.

Assay: qHTS assay to identify small molecule antagonists of the glucocorticoid receptor (GR) signaling pathway - cell viability counter screen (AID 720693); note: nearly all actives have a fitted effect of over 55% in size
Settings: GR-bla HeLa viability, CellTiter-Glo luminescence, 18 h, with 5 nM dexamethasone present; series mostly up to 58.5 µM; viability change, negative = cytotoxic: at the top concentration

SMILES	Potency
CC(C)[C@@H]1CC[C@@H](C)C[C@H]1O	inactive
O=C(C1CCCCC1)N1CC(=O)N2CCc3ccccc3C2C1 (stereo not given)	inactive
COc1c2occc2cc2ccc(=O)oc12	inactive
Cn1c(=O)c2[nH]cnc2n(C)c1=O	inactive
O=NO	inactive
O=C(O)c1[nH]n(-c2ccc(S(=O)(=O)O)cc2)c(=O)c1N=Nc1ccc(S(=O)(=O)O)cc1	inactive
Cc1noc(NS(=O)(=O)c2ccc(N)cc2)c1C	inactive
CCCCOC(=O)CC(CC(=O)OCCCC)(OC(C)=O)C(=O)OCCCC	inactive
CC(O)CO (stereo not given)	inactive

Assay: qHTS assay for identifying genotoxic compounds that show differential cytotoxicity against isogenic chicken DT40 cell lines with known DNA damage response pathways - wild type cell line (AID 743012); note: nearly all actives have a fitted effect of over 60% in size; note: potency is the fitted concentration of half-maximal effect
Settings: DT40 wild type chicken cells viability, CellTiter-Glo, 40 h; series mostly up to 68.4 µM; activity change, negative = cytotoxicity: at the top concentration
How it was run: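 First, wild type DT40 cells were plated at 300 per well and equilibrated about 0.5 h at 37 C/5% CO2. Next, compounds in DMSO were added and exposure lasted 40 h. Finally, CellTiter-Glo was added for 30 min at room temperature and luminescence recorded.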

SMILES	Potency	activity change, negative = cytotoxicity
Cc1ccc(C)c(OCCCC(C)(C)C(=O)O)c1	inactive	
Oc1ccc(/C=C/c2cc(O)cc(O)c2)cc1	7.17 µM (active) and 30.6 µM (active)	
Cc1ccc(S(=O)(=O)NC(=O)NN2CCCCCC2)cc1	inactive	
NC(=O)NC1NC(=O)NC1=O (stereo not given)	inactive	
CCCCCCCCCCCCCCCC(=O)O	11.9 µM (active) and inactive	
CC(C)[C@@H]1CC[C@@H](C)C[C@H]1O	inactive	
O=C(C1CCCCC1)N1CC(=O)N2CCc3ccccc3C2C1 (stereo not given)	inactive	
C1N2CN3CN1CN(C2)C3	inactive	
COc1c2occc2cc2ccc(=O)oc12	inactive	
NC(N)=O	inactive and 24.3 µM (active)	
COc1ccc2[nH]cc(CCNC(C)=O)c2c1	inactive	
OCCc1ccccc1	inactive	
CCCC(O)C(CC)CO (stereo not given)	inactive	
CCCN(CCC)S(=O)(=O)c1ccc(C(=O)O)cc1		2.59% (inactive)
Nc1ccc(S(=O)(=O)Nc2nccs2)cc1	inactive	
O=C(O)C(=O)O	inactive	

SMILES	Potency	activity change, negative = cytotoxicity
O=C(O)CCCCCCCC(=O)O	inactive	
N=C(N)c1ccc(OCCCCCOc2ccc(C(=N)N)cc2)cc1	1.88 µM (active) and 5.42 µM (active) and 1.31 µM (active)	
O=NO	inactive	
NC(N)=NC(=O)c1nc(Cl)c(N)nc1N	inactive	
Cc1cc(=O)[nH]c(=S)[nH]1	inactive	
O=C(O)c1[nH]n(-c2ccc(S(=O)(=O)O)cc2)c(=O)c1N=Nc1ccc(S(=O)(=O)O)cc1	inactive	
NS(=O)(=O)c1cc(C(=O)O)c(NCc2ccco2)cc1Cl	inactive	
Cc1noc(NS(=O)(=O)c2ccc(N)cc2)c1C	inactive	
CC(O)CO (stereo not given)	inactive	
O=C(O)c1cc(N=Nc2ccc(S(=O)(=O)Nc3ccccn3)cc2)ccc1O	inactive	
CCCCC1C(=O)N(c2ccccc2)N(c2ccccc2)C1=O	inactive	
CCCCC(CC)COC(=O)/C=C/c1ccc(OC)cc1 (stereo not given)	inactive	
NC(=O)c1ccccc1O	inactive	
O=C(O)CS	inactive and 61.6 µM (active)	
O=S(=O)(O)NC1CCCCC1	inactive	
